ssDAF-12 act = S. stercoralis DAF-12 nuclear receptor activators, primary screen, cell-based, luminescence, HEK293, GRIP1 co-expression, lit1-tk-luc | activation, % at 6.8 µM | 370,000 compounds, 1% hits | Nuclear hormone receptor DAF-12 (Strongyloides stercoralis) | AID 652126, 2013 | HEK293 ssDAF-12/GRIP1 lit1-tk-luc reporter; % of 3 µM dafachronic acid response;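 active = activation above the mean over all tested compounds plus 3 SD, cut at about 0.9% in these data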
hcDAF-12 act = H. contortus DAF-12 nuclear receptor activators, primary screen, cell-based, luminescence, HEK293, lit1-tk-luc reporter. HEK293 hcDAF-12 lit1-tk-luc reporter; 0% DMSO, 100% Δ7-dafachronic acid. activation, % at 6.8 µM. 370,000 compounds, 1.4% hits. AID 652067, 2013;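 active = activation above the mean of all tested compounds plus 3 SD, cut at about 5.5% in these data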
DAX1 inh-1 = DAX1 (NR0B1) inhibitors on StAR promoter, primary screen, cell-based, luminescence, SF-1 (NR5A1), full-length DAX-1; HEK293T StAR-luciferase reporter, SF-1/DAX-1 repression relief; inhibition, % at 6.8 µM; 370,000 compounds, 1.1% hits; AID 652010, 2013;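 active = inhibition above the mean over all tested compounds plus 3 SD, cut at about 3.6% in these data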;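 note: higher inhibition means more luminescence from relief of DAX-1 repression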
hgDAF12 agonist = H. glycines DAF-12 receptor agonists, primary screen, cell-based, luminescence, HEK293, GAL4 fusion, UAS-luciferase; Nuclear hormone receptor DAF-12 (Heterodera glycines), GAL4 fusion; HEK293 GAL4-hgDAF12 UAS-luciferase reporter, agonist luminescence; normalized to butyrate control; activation, % at 6.8 µM; AID 687014, 2013; 370,000 compounds, 1.8% hits;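 active = activation above a cutoff set at the mean of all screened compounds plus 3 SD, cut at about 10% in these data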
DAX1 inh-2 = DAX1 (NR0B1) inhibitors, primary screen, cell-based, HEK293, Gal4-DAX1, luciferase luminescence; HEK293 Gal4-DAX1 luciferase reporter; inhibition, % at 6.75 µM; 340,000 compounds, 0.99% hits; AID 504766, 2011;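 active = inhibition above the mean over all tested compounds plus 3 SD, cut at about 4.2% in these data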;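 note: inhibition shows as a rise in luminescence from relieved DAX1 repression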
Target sequence (P51843 207-470 limits assumed): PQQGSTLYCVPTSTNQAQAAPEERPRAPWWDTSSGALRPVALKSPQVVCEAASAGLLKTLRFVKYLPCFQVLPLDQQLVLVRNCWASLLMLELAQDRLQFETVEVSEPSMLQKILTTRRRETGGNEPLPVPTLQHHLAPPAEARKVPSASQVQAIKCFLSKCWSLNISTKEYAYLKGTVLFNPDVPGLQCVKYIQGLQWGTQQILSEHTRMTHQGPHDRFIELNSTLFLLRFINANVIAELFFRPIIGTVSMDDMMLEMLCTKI
Of the large screens only hits and unclear results are named; the others gave an inactive call. Most compounds without a hit are left out; they make up all but 4.1% or so of the library.

O=C(NC(=S)NC1CCCCCCCCCCC1)c1cccnc1	none
CC(OC(=O)/C=C/c1cccc(F)c1)C(=O)NC1CCCCC1C (stereo not given)	none
Cn1c(=O)[nH]c(=O)c2c1nc(NCc1ccco1)n2CCCc1ccccc1	DAX1 inh-2 4.5
Cc1cc(NC(=O)c2ccc(S(=O)(=O)N(C)C)cc2)no1	none
COCCCn1c(=O)/c(=C\c2cccc(OC)c2OC)s/c1=C(/C#N)C(=O)Nc1ccc(C(=O)O)cc1	DAX1 inh-2 4.3
CCOc1ccc(/C=C/C2=NNC(=O)CC2)cc1	hgDAF12 agonist 11
Clc1ccc(/C=C\c2nccc3c2[nH]c2ccccc23)cc1	hcDAF-12 act 5.7
CC(C)[C@@H]1NC(=O)[C@H]2C[C@@]3(C)c4ccccc4N[C@H]3N2C1=O	none (no result: DAX1 inh-2)
CCCCOC(=O)Nc1nnc(C(C)C)s1	hgDAF12 agonist 11, DAX1 inh-2 5.7
CCOc1cc(/C=N/Nc2ccccc2Cl)ccc1OCC(=O)O	hcDAF-12 act 6.3
CCCCOCCCNC(=O)C[C@H]1C[C@@]2(C(=O)OC)C(=C[C@H](C(C)C)O[C@@H]2C2CC2)N(CCc2ccc(OC)c(OC)c2)C1=O	none (no result: DAX1 inh-2)
CCOc1ccc(S(=O)(=O)N2CC(=O)Nc3ccccc32)cc1C#N	DAX1 inh-2 4.3
Cc1cccc(Cc2nnc(CCC(=O)N(C)CCc3ccccc3)o2)c1	hgDAF12 agonist 12
Nc1ccc2c(c1)sc1ccccc12	hgDAF12 agonist 11
CCc1ccc(CCNC(=O)OCCCN2CCC3(CCC(C)CC3)C2=O)cc1 (stereo not given)	none (no result: DAX1 inh-2)
Cc1ccc(-n2c(Cn3ncc4ccccc4c3=O)n[nH]c2=S)cc1	ssDAF-12 act 1.3
O=C(CSc1ncccn1)Nc1cccc2ccccc12	hcDAF-12 act 6.2
Cc1ccc(C(=O)C[n+]2cccc3ccccc32)cc1	ssDAF-12 act 1.7, hcDAF-12 act 6.0
COc1ccccc1NC(=O)Nc1ccc2c(c1)OCCO2	hgDAF12 agonist 12.5, DAX1 inh-2 8.0
Cc1ccc(CNc2ccc3c(c2)ncn3C(C)(C)C)cc1	DAX1 inh-1 4.1, DAX1 inh-2 6.6
Cc1ccc(SCc2cn3cc(Cl)ccc3n2)cc1	none
CN(Cc1ccccc1)C(=O)OCc1cn(Cc2cccc(C(F)(F)F)c2)nn1	none (no result: DAX1 inh-2)
CCN(CC)C(=O)c1ccc2c(c1)N(Cc1ccccc1)C(=O)CS2=O (stereo not given)	DAX1 inh-2 4.7
O=C(Nc1cccc2ccccc12)c1ccccc1	hcDAF-12 act 5.6
CCCN1CCCCC(NC(C)=O)C1=O (stereo not given)	none (no result: DAX1 inh-2)
CC(=O)Nc1ccc(Cl)cc1C(=O)O	ssDAF-12 act 0.9
COC(=O)[C@H](CC(C)C)N(CCCc1cn(CC2CCCCC2)nn1)S(=O)(=O)c1ccc(F)cc1Br	none (no result: DAX1 inh-2)
O=C(Cc1ccccc1)NC1CCCCN(Cc2ccc(Cl)cc2)C1=O (stereo not given)	none (no result: DAX1 inh-2)
O=C(c1ccoc1)N1CCN(c2cc(-c3ccco3)nc3cc(-c4ccco4)nn23)CC1	none (no result: DAX1 inh-1, DAX1 inh-2)
O=C(COc1ccccc1F)Nc1ccc2c(c1)CCC2	DAX1 inh-1 3.7, hgDAF12 agonist 14.9
COc1ccc(S[C@]2(C(=O)N(C)C)CC(=O)N(c3ccccc3)[C@@H]2c2ccc(OC)cc2)cc1	hgDAF12 agonist 12 (no result: DAX1 inh-2)
O=C(NCCc1ccccc1)OCc1cn(Cc2ccccc2C(F)(F)F)nn1	none (no result: DAX1 inh-2)
O=C(OCC#CCSc1nnc(-c2cccc3ncccc23)o1)c1ccc(F)cc1	none (no result: DAX1 inh-1, DAX1 inh-2)
CC(C)[C@H](N)C(=O)N[C@@H](Cc1ccccc1)C(=O)N1CCC2CCN(S(=O)(=O)c3ccccc3)CC21 (stereo not given in full)	none (no result: DAX1 inh-2)
CC1CCCC(C)N1CCCNC(=O)c1ccc2nc(N3CCCCC3)sc2c1 (stereo not given)	DAX1 inh-1 3.8
Cc1cc(N2CCOc3ccccc32)nc2ccccc12	none (no result: DAX1 inh-1, DAX1 inh-2)
CC1CCN(C(=O)CSc2nnc(-c3ccco3)o2)CC1	none
Cc1ccc(/C=C/C(=O)Nn2cnnc2)cc1	none
O=C1CC(C(=O)Nc2ccccc2)S/C(=N\NC(=O)c2ccccc2Cl)N1 (stereo not given)	DAX1 inh-2 4.3
CCCCCCCCN1C(=O)[C@@H](CC(=O)N2CCN(C(=O)C3CC3)CC2)C[C@@]2(C(=O)OC)C1=C[C@H](C(C)(C)C)O[C@@H]2C	none (no result: DAX1 inh-2)
CCc1nnc(NC(=O)c2sc3nc4c(cc3c2N)CCCCCC4)s1	none
COc1ccc(-c2nc3c(C)cc(Br)cn3c2Cc2ccccc2C(F)(F)F)cc1OC	none (no result: DAX1 inh-2)
N/C(=N\OC(=O)c1ccc([N+](=O)[O-])cc1Cl)c1ccccn1	ssDAF-12 act 1.1, hcDAF-12 act 6.1
COc1ccc(C(=O)Nc2ccc3[nH]ccc3c2)cc1	ssDAF-12 act 2.5, hcDAF-12 act 9.5, hgDAF12 agonist 16
COc1cccc(NC(=O)n2nc(N)cc2-c2ccc(Cl)cc2)c1	hgDAF12 agonist 12
O=C(NC1CCCCC1)c1ccccc1NC(=O)C1CC1	none
O=C(Nc1cccc2ccccc12)ON=C1CCCCC1	ssDAF-12 act 1.0 (no result: DAX1 inh-2)
COc1ccccc1CC(=O)Nc1ccc([N+](=O)[O-])cc1O	DAX1 inh-2 5.9
O=[N+]([O-])c1ccc(N/N=C/c2cccnc2)cc1	none
O=C(N/N=C/c1c[nH]c2ccccc12)c1cccc(O)c1	none
COc1ccccc1OCc1cc(C(=O)N2CC3C[C@@H]4CC2C[C@H](C3)C4)no1	DAX1 inh-1 3.7, hgDAF12 agonist 12
Cc1ccccc1CN1CCCCC(NC(=O)c2ccccc2F)C1=O (stereo not given)	none (no result: DAX1 inh-2)
COC(=O)C1CN(Cc2cn(Cc3ccc(OC)cc3)nn2)CCS(=O)(=O)N1Cc1ccc(Cl)cc1 (stereo not given)	none (no result: DAX1 inh-2)
O=c1c(O)c(-c2cccs2)oc2ccc(Cl)cc12	none
COc1cc(NS(=O)(=O)c2ccc(NC(=S)NC(=O)COc3ccccc3OC)cc2)nc(OC)n1	DAX1 inh-2 4.7
CC1CN(S(=O)(=O)c2cc(C(=O)NCCC3=CCCCC3)ccc2Cl)CC(C)O1 (stereo not given)	DAX1 inh-1 3.8
COc1cccc(CNC(=O)C2CCC(CNS(=O)(=O)c3cccc4cccnc34)CC2)c1OC (stereo not given)	none (no result: DAX1 inh-2)
CN(C)/C=N/c1ncc(C(=O)c2ccccc2)s1	none
NC(=O)C1CCCN(Cc2ccc3ccccc3c2)C1 (stereo not given)	DAX1 inh-2 5.1
CC(=O)c1ccc(NC(=O)Nc2cccnc2)cc1	DAX1 inh-1 4.1
